Laboratory results as given in PubChem BioAssay.
Values joined by “and” are separate entries in the source; they are usually repeats but may differ in a detail not shown here. Equal entries are not always repeated. Active and inactive are the calls of the source.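 Rule for the calls: active = inhibition at or above 50% relative to wild type and mutant plate controls; inactive = inhibition below 50%.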

Assay: inhibitors of Chlamydomonas gravitaxis, primary screen, whole organism, Chlamydomonas reinhardtii, WT vs cilia-less mutant, absorbance, 96-well (AID 463189);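 note: 0% = wild type cc124 cells in DMSO and 100% = ciliumless bld1 mutant cells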
Conditions: OD600 absorbance, 2 days, at 10 µM, hits give high values

Compound | inhibition
C[N+](C)(C)CC(=O)O | 3.38% (inactive)
CCCN1CCC[C@@H](c2cccc(C#N)c2)C1 | 9.39% (inactive)
NCc1cc(=O)[nH]o1 | 5.71% (inactive)
CCC1(C2=NCCN2)Cc2ccccc2O1 (centres undefined) | -5.93% (inactive)
NNC(N)=O | 1.88% (inactive)
OC1CCCCC1N1CCC(c2ccccc2)CC1 (centres undefined) | 3.25% (inactive)
Cn1cnc(CCN)c1 | 3.08% (inactive)
CCCN1CCc2cc(O)cc3c2[C@H]1Cc1ccc(O)c(O)c1-3 | 0.25% (inactive)
Cc1nccc2c1[nH]c1ccccc12 | 10.4% (inactive)
CN1C2CCC1CC(OC(c1ccccc1)c1ccc(Cl)cc1)C2 (centres undefined) | 11.8% (inactive)
COc1ccc2[nH]c3c(c2c1)CCNC3 | -4.14% (inactive)
C[C@]12CC[C@@H](O)CC1CC[C@@H]1[C@@H]2CC[C@]2(C)C(=O)CC[C@@H]12 (some centres undefined) | 0.791% (inactive)
NCCc1c[nH]c2ccccc12 | 2.92% (inactive)
CCN(CC)C(=O)N[C@@H]1C[C@@H]2c3cccc4[nH]cc(c34)C[C@H]2N(C)C1 | 5.28% (inactive)
NC(=O)CN1CC(O)CC1=O (centres undefined) | 9.01% (inactive)
CCCN1CCC[C@@H]2Cc3[nH]ncc3C[C@H]21 | 1.82% (inactive) and 2.66% (inactive)
Cc1c(C(=O)c2cccc3ccccc23)c2cccc3c2n1[C@H](CN1CCOCC1)CO3 | 9.81% (inactive)
C[N+]1(C)C2CCC1CC(OC(=O)C(CO)c1ccccc1)C2 (centres undefined) | -0.808% (inactive) and 1.27% (inactive)
O=C1CC[C@@]2(O)C3Cc4ccc(O)c5c4C2(CCN3CC2CC2)[C@H]1O5 (some centres undefined) | -3.7% (inactive)
